For 113 compounds, inhibition results are on record in PubChem BioAssay AID488890 (Southern Research Specialized Biocontainment Screening …, 2010).

Among all 320,000 compounds or so, about 1,300 (0.41%) were called active. Another 3% or so got no clear call; they are omitted. The rule behind the calls is not given here. These entries were drawn from the full list. Potency and affinity values are given separately.

The assay is described as follows: growth inhibition of non-replicating M. tuberculosis (AID 488890).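 Note: plate controls were DMSO cells for no effect and high antibiotic wells for full effect.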 The note with it: Mycobacterium tuberculosis non-replicating, at 25 µM, stronger effect = higher value.
On to `COc1ccc(CCN(C)C(=O)CSc2nnc(-c3ccco3)o2)cc1OC`, for which the inhibition was -6.6%. As for `C=CCn1c(SCC(=O)Nc2ccc(NC(=O)c3ccco3)c(OC)c2)nnc1-c1ccncc1`, the inhibition was determined as 13.9%. Next, `Cc1ccccc1OCC(=O)NCCCNC(=O)c1cccnc1`: -5.91%; `COc1cccc(-c2nnc(-c3ccco3)o2)c1`: 65.8%; `Cc1ccccc1Oc1ncnc(N)c1[N+](=O)[O-]`: 6.54%.

As for `Cc1cccc(Oc2ncnc(N)c2[N+](=O)[O-])c1C`, the inhibition is 29.9%. The result for `Cc1ccccc1C(=O)NCC(=O)OCCCOC(=O)CNC(=O)c1ccccc1C` reads -9.69%; that for `O=C1CN(C(=O)CNCc2ccccc2Cl)c2ccccc2N1`, 9.45%. Next, `Cc1ccc(-c2cc(-c3ccc(F)cc3)n[nH]2)c(O)c1`: -3.72%; `CN(C)CCOC(=O)/C(=C/c1cn(C)c2ccccc12)NC(=O)c1ccccc1`: -4.57%. Next, `Cc1ccc(S(=O)(=O)CCC(=O)OCC(=O)c2ccc(C)c(C)c2)cc1`: 73.6%; `Cc1ccc(C(=O)CCS(=O)(=O)c2ccc(F)cc2)cc1`: 69.2%; `Cc1ccc(C)c(OCc2nnc(NC(=O)c3ccc4c(c3)OCO4)s2)c1`: 6.85%. Regarding `O=C1NC2(CCCCC2)NN1c1ccccc1`, the inhibition stood at 18.6%. The result for `O=C1NC2(CCC3(CC2)OCCO3)NN1c1ccccc1` reads 14.8%; that for `O=C(O)Cc1ccc(Oc2ncc(C(F)(F)F)cc2Cl)cc1`, -16.8%; that for `Cc1cccc(-c2noc(CCCC(=O)Nc3cccnc3)n2)c1`, 32.7%.

For `O=C(CCCc1nc(-c2ccccc2)no1)Nc1cccnc1`, the inhibition was 34.2%.

Take `O=[N+]([O-])c1ccc2ncnc(Nc3ccc4c(c3)OCCO4)c2c1`: the inhibition was found to be 21.4%. Next, `CCOC(=O)c1sc2nc3n(c(=O)c2c1C)CCC3`: 1.86%. As for `Cc1c(C(=O)OCc2ccc(F)cc2)sc2nc3n(c(=O)c12)CCC3`, the inhibition was 29.2%. With `N#Cc1cc(N)ccc1Sc1ccccc1`, the inhibition was found to be 9.77%.

Take `COc1ccc(N2CCN(c3ccc(N)cc3C#N)CC2)cc1`: the inhibition was -1.74%. Next, `CS(=O)(=O)N(CC(=O)NCCC1=CCCCC1)c1ccc2c(c1)OCO2`: -1.16%; `COc1ccc(-c2cc(C(=O)NCCN3CCOCC3)no2)cc1OC`: -10.1%.

As to `Cc1ccc(C)c2sc(N3CCN(C(=O)c4ccc([N+](=O)[O-])o4)CC3)nc12`, the inhibition stood at 77.8%. Next, `O=C(c1ccccc1)N1CCN(c2nc3ccc([N+](=O)[O-])cc3s2)CC1`: 24.5%; `CCCCC(=O)N1CCN(c2nc3ccc(F)cc3s2)CC1`: 50.8%; `Cc1ccc2sc(N3CCN(C(=O)c4ccc([N+](=O)[O-])o4)CC3)nc2c1C`: 68.9%. Next, `Cc1ccc(OCCC(=O)OCC(=O)NCc2ccccc2)cc1`: 30.8%; `CC1(C(=O)CSc2ncn[nH]2)CCC(=O)O1` (stereo not drawn): -3.75%. Next, `O=C(NC1CC1)c1cc2ccccc2o1`: 6.17%; `O=C(NC1CCCCC1)c1cc2ccccc2cc1O`: 30.4%.

Turning to `CCn1cc(C(=O)NC(C)C2CC3CCC2C3)cn1` (stereo not drawn), the inhibition turned out to be 78.4%. For the compound `CC(NC(=O)Cn1cnnn1)C12CC3CC(CC(C3)C1)C2` (stereo not drawn), the inhibition came out at 2.51%. The result for `Cc1ccc(C2NC(=O)c3ccccc3O2)cc1` (stereo not drawn) reads 9.75%; that for `COc1ccc(NS(=O)(=O)c2ccc(N3CCCCC3)c(NC(=O)C(C)NC(N)=O)c2)cc1` (stereo not drawn), 17.6%; that for `CC/C(=N\NS(=O)(=O)c1ccc(C)cc1)c1ccco1`, -13.4%. Next, `COc1ccccc1OCCCCN1CCCCC1`: 7.51%; `COc1ccccc1OCCOCCN1CCCC1`: -3.17%. The result for `COc1ccc(CC(=O)NC(C)(C)C)cc1S(=O)(=O)N1CCOCC1` reads -3.56%; that for `COc1cc2c(cc1OC)CN(C(=O)c1ccc(Br)o1)CC2`, -1.97%; that for `O=C(c1ccc([N+](=O)[O-])o1)N1CCCCCC1`, 56.6%.

Turning to `O=C(c1ccc([N+](=O)[O-])o1)N1CCOCC1`, the inhibition was determined as 15.5%. Next, `O=C(c1ccccc1[N+](=O)[O-])N1CCc2ccccc2C1`: -4.71%; `O=C(c1ccc([N+](=O)[O-])cc1)N1CCc2ccccc2C1`: 39.6%.

`O=C(c1ccccc1)N1CCN(C(=O)c2cc3ccccc3o2)CC1`: the inhibition is -6.53%. The result for `COc1cc2c(cc1OC)CN(C(=O)c1ccc(OC)c([N+](=O)[O-])c1)CC2` reads 2.12%; that for `CC(=O)N1CCN(C(=O)c2cc3ccccc3o2)CC1`, 2.82%; that for `O=C(COC(=O)c1cncc(Br)c1)NCC1CCCO1` (stereo not drawn), 4.18%. Next, `N#Cc1ccc(S(=O)(=O)N2CCC(C(=O)Nc3cccc(C(=O)NC4CC4)c3)CC2)cc1`: 4.79%; `COC(=O)C1=C(C)N(C(C)C)C(=O)C1(NC(=O)C1CCCCC1)C(F)(F)F` (stereo not drawn): 7.64%. Next, `CCOc1ccc(C(NC(=O)CC)c2c(O)ccc3ccccc23)cc1` (stereo not drawn): 22.7%; `COc1ccc(N2CCOCC2)c(NC(=O)c2cccs2)c1`: -2.48%. Take `CN1C[C@H](C(=O)NC2(C)OC3(O)[C@@H]4CCCN4C(=O)[C@H](Cc4ccccc4)N3C2=O)CC2c3cccc4[nH]cc(c34)C[C@H]21` (stereo partly drawn): the inhibition was found to be 12.4%. The result for `CC1CCC(NC(=O)C2CC(O)CN2S(=O)(=O)c2ccc([N+](=O)[O-])cc2)CC1` (stereo not drawn) reads 11.1%; that for `O=C(Nc1ccccc1N1CCOCC1)c1ccc2ccccc2n1`, 32.1%. The result for `CSCCC(NC(=O)c1ccco1)C(=O)N1CCC(C(N)=O)CC1` (stereo not drawn) reads -11.5%; that for `COc1ccc(NC(=O)CN(C)C(=O)c2ccc3ccccc3n2)cc1`, -6.38%; that for `O=C(Nc1cc(Cl)ncn1)c1ccccc1`, 5.29%. On to `CCN(CC(=O)Nc1cccc(OC)c1)CC(=O)Nc1ccc(C)cc1Cl`, for which the inhibition turned out to be 13.4%.

`O=C(Nc1ccc(Cl)cc1)C1CCCCN1S(=O)(=O)c1ccccc1` (stereo not drawn): the inhibition is 10.3%. Next, `Cc1cc(C)c(C)c(OCC(=O)O/N=C(\N)c2ccccn2)c1`: 13%; `CCOC(=O)c1cccc(-n2cccc2/C=C2\NC(=O)N(CC(=O)O)C2=O)c1`: -4.64%. The result for `CC(NC(=O)C1CCC(CNS(=O)(=O)c2ccccc2)CC1)c1ccc2c(c1)OCCO2` (stereo not drawn) reads 0.52%. Next, `CC(=O)Nc1ccccc1Sc1ccccc1`: -2.8%; `N#CCC(CNc1ncc(C(F)(F)F)cc1Cl)OC(=O)c1ccc(Cl)cc1` (stereo not drawn): 27%; `CN(Cc1ccccc1)C(=O)c1ccco1`: 14.6%. In the case of `CC(C)(C)N(Cc1ccccc1)C(=O)COC(=O)c1ccc([N+](=O)[O-])o1`, the inhibition was found to be 4%. Next, `Cc1cc(NC(=O)CSc2nncn2N)no1`: -18%; `COC(=O)Cc1cc(=O)[nH]c(Nc2nc3ccccc3o2)n1`: 69%; `COCc1cc(=O)[nH]c(Nc2nc3ccc(C)cc3o2)n1`: -3.8%. Next, `COc1cc(C(=O)NCCCNc2nc3c(C)cc(C)cc3cc2C#N)cc(OC)c1OC`: 40.9%.

As for `Cc1[nH]n(-c2ccccc2)c(=O)c1N=Nc1cccc(Cl)c1`, the inhibition was 1.75%. Next, `Cc1[nH]n(-c2ccccc2)c(=O)c1N=Nc1ccc(Cl)cc1`: 22%; `COc1ccc(OC)c(C(=O)COC(=O)c2ccccc2O)c1`: 51.8%. Next, `COc1ccccc1C(=O)COC(=O)c1ccccc1O`: 26.5%; `COc1ccc(/C=N/NC(=O)c2c(Br)cnn2C)c2ccccc12`: 8.73%; `Cc1cccc(CCNC(=O)Cn2ncc3c([nH]c4ccccc43)c2=O)c1`: 3.21%.

Consider `COc1ccc(C(=O)NNC(=O)C23CC4CC(CC(C4)C2)C3)c(OC)c1`, for which the inhibition was 1.7%. Next, `COc1ccc(NC(=O)CNC(=O)C23CC4CC(CC(C4)C2)C3)c(OC)c1`: 7.13%; `Cc1cc(C)c2sc(N(CCCN(C)C)C(=O)CN3C(=O)c4ccccc4C3=O)nc2c1`: 16.6%. The result for `COc1cccc(NC(=O)C2C3C=CC(O3)C2C(=O)NCc2cccnc2)c1` (stereo not drawn) reads 7.86%.

In the case of `Cc1nc2ccc(NC(=O)c3ccc(Cl)c([N+](=O)[O-])c3)cc2s1`, the inhibition was -1.87%. The result for `Cc1nc2ccc(NC(=O)c3ccc([N+](=O)[O-])cc3)cc2s1` reads 41.2%; that for `COc1cc(-c2c(C#N)c(N)nc3c2c(C)nn3-c2ccc(C)c(C)c2)cc(OC)c1OC`, 20.3%. The result for `Cc1ccccc1Nc1c([N+](=O)[O-])cncc1[N+](=O)[O-]` reads 76%. Next, `COc1ccccc1Nc1c([N+](=O)[O-])cncc1[N+](=O)[O-]`: 55.7%; `CCN(CC(=O)NCc1ccc(F)cc1)C(=O)c1ccc2c(c1)OCO2`: -2%; `COc1ccc(C(=O)N2CCN(C)C(=O)[C@@H]2C)cc1OC1CCN(C(C)C)CC1`: -16.1%. For `Oc1ccc(C=NC2CCCCC2)c(O)c1`, the inhibition was -6.4%. The result for `CCn1c(O)c(C=NC2CCCC2)sc1=S` reads -4.02%.

As for `CCOC(=O)Oc1ccc2oc(C)c(C(=O)OCCOC)c2c1`, the inhibition stood at 61.6%. The result for `COCCOC(=O)c1c(C)oc2ccc(OC(=O)c3c(OC)cccc3OC)cc12` reads 0.6%; that for `CC(Oc1cc(Cl)ccc1Cl)C(=O)N/N=C\c1ccnn1C` (stereo not drawn), 10.1%; that for `O=C(C[n+]1cc(-c2ccc(Cl)cc2)n2c1CCCCC2)c1ccccc1`, -12.8%. Next, `CC1CCC(C(C)C)C(OC(=O)C[n+]2cc(-c3ccc(Cl)cc3)n3c2CCC3)C1` (stereo not drawn): 49.4%. For `CSc1nnc(-c2ccccc2)o1`, the inhibition is 17.4%. As to `Cn1c(SC2=CS(=O)(=O)c3ccccc32)nc2ccccc21`, the inhibition was found to be 58%. The result for `O=C(O)CSc1nnc(-c2ccccc2)o1` reads -5.91%; that for `Cc1cc(C)nc(SC2=CS(=O)(=O)c3ccccc32)n1`, -0.38%. Next, `CC(C)c1ccc(N(C(=O)c2snc(C(N)=O)c2N)C(C(=O)NC2CCCC2)c2ccncc2)cc1` (stereo not drawn): 15.7%. Next, `COc1ccccc1-c1cc(C(F)(F)F)nc(NCc2cccs2)n1`: 13.2%. As for `Cc1ccc(C(=O)N/C(=C\c2cn(C)c3ccccc23)C(=O)OCCN(C)C)cc1`, the inhibition turned out to be 1.18%.

In the case of `CCOC(=O)C1CCN(C(=O)C(C)Oc2ccc(C(=O)c3ccccc3)cc2)CC1` (stereo not drawn), the inhibition was 28.6%. Next, `COc1cc(-c2ccc3oc(-c4ccsc4)cc(=O)c3c2)cc(OC)c1OC`: 72.1%. For `Cc1ncc([N+](=O)[O-])n1CC(=O)Nc1ccc(F)cc1F`, the inhibition is -8.21%. The result for `CN(Cc1ccccc1)C(=O)Nc1ccc(Cl)cc1` reads 48.8%. Next, `O=C1N=c2ccccc2=C1c1sc(=S)n(Cc2ccccc2Cl)c1O`: -18.1%; `CCOC(=O)c1ccc(-n2nc(C)cc2C)cc1`: 13.4%; `Cc1cc(C)n(-c2ccc(C(=O)OC(C)C)cc2)n1`: 5.09%. For the compound `CCOc1cc2c(cc1OCC)-n1cccc1C(c1ccccc1F)NC2` (stereo not drawn), the inhibition was found to be 19.4%. Next, `CS(=O)(=O)Cc1ccc(C(=O)N2CCCC2c2cccs2)cc1` (stereo not drawn): 0.57%.
